Compounds without any hit were thinned out: in the full panel of roughly 83,000, 20% have a hit.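 Values shown are percent growth following 48 h exposure of cells in 96-well plates to a single concentration of compound; below 10 was considered active.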 A number with no mark means an inactive call. Calls of active or inactive are those of the source.
How the values were obtained:
Experiment in all cases: NCI-60 one-dose screen, 48 h (100 = growth as untreated, 0 = no growth, -100 = all killed)
Conditions in all cases: 10 µM unless noted
[1] = test system: SK-MEL-2 melanoma
[2] = test system: SN12C renal
[3] = test system: UO-31 renal
[4] = test system: TK-10 renal
[5] = test system: ACHN renal
[6] = test system: CAKI-1 renal
[7] = test system: A498 renal
[8] = test system: EKVX NSCLC
[9] = test system: CCRF-CEM leukemia
[10] = test system: MOLT-4 leukemia

SMILES | growth [1] | growth [2] | growth [3] | growth [4] | growth [5] | growth [6] | growth [7] | growth [8] | growth [9] | growth [10]
CC(=O)c1nn(-c2ccccc2)c(=Nc2ccccc2)cc1C | 114% | 97.7% | 86.2% | 104% | 86.7% | 99.1% | 103% |  |  | 
C[C@]12CC[C@H](O)CC1=CC[C@@H]1[C@@H]2CC[C@]2(C)C(c3cccnc3)=CC[C@@H]12 | 27.6% | 91% |  | 93.6% | 61% |  | 64.4% | 38.8% | 51.3% | 34.1%
COc1cc(OC)c2c(c1Cl)O[C@]1(C2=O)C(OCc2ccccc2)=CC(=O)C[C@H]1C | 2.04% (active) | 13.3% | 9% (active) | 15.9% | 6.86% (active) | 10.9% | -0.948% (active) |  | 10.4% | 
NS(=O)(=O)c1cc(C2(O)NC(=O)c3ccccc32)ccc1Cl (configuration not stated) | 113% | 101% |  |  | 90.7% | 93.9% | 129% | 108% | 98.9% | 93.6%
CCn1cnc(C[C@H](NC(=O)[C@H](CCCCNC(=O)Nc2cc(C(F)(F)F)cc(C(F)(F)F)c2)NC(=O)Nc2cc(C(F)(F)F)cc(C(F)(F)F)c2)C(=O)OC)c1 | -100% [100 µM] (active) | -6.45% [100 µM] (active) | 49.4% [100 µM] | -36.5% [100 µM] (active) | -40.4% [100 µM] (active) | 68.4% [100 µM] | -52.4% [100 µM] (active) |  |  | -33.8% [100 µM] (active)
CC1CC=CCC1C1OCC(C)(C)CO1 (configuration not stated) | 124% | 103% | 97.7% | 111% | 106% | 106% | 103% |  |  | 102%
Cc1ccc(-c2c3c(N)c4c(nc3nc3c2c(C)nn3-c2ccccc2)CCC4)cc1 | 88.6% | 94.1% | 50.5% | 100% | 12% | 99.2% | 107% |  |  | 60.9%
O=C(NC1CCCCC1)c1ccc(Nc2ncnc3c2cnn3-c2ccccc2)cc1 | 79.1% | 19% | 57.7% | 51% | 54.3% | 62.3% | 50.4% |  | 64.9% | 89.5%
CCCCCc1c(C)[nH]c(/C=C2\N=C(c3ccc[nH]3)C=C2Oc2ccccc2)c1C | -63.3% [100 µM] (active) | -63.4% [100 µM] (active) | -70.1% [100 µM] (active) | -62% [100 µM] (active) | -61% [100 µM] (active) | -62.8% [100 µM] (active) | -75.3% [100 µM] (active) |  |  | -40.2% [100 µM] (active)
CC(NNC(=S)N1CCCCCC1)c1ccc2ccccc2n1 (configuration not stated) | 90.2% | 37.3% | 9.9% (active) | 41.9% | 16.7% | -9.22% (active) | 71.1% |  |  | 28.3%
Cc1ccc(-c2c3c(N)nc(-c4ccncc4)nc3nc3c2c(C)nn3-c2ccccc2)cc1 | -7.11% (active) | 26.8% | 93.4% | 12.3% | 53.2% | 72.5% | 82.7% |  |  | 65.3%
C1=C(Cc2ccccc2)n2cnc3ncnc(c32)S1 | 75% | 86.4% | 48.3% | 28.6% | 87.2% | 39.6% | 99.6% |  | 58.9% | 31.2%
COc1ccc([N+](=O)[O-])c(S(=O)(=O)c2ccc(Cl)cc2)n1 | 92.9% | 74.5% | 51.7% | 81.1% | 26.9% | 49.6% | 110% |  | -11.5% (active) | 2.58% (active)
COc1ccc(-c2c3c(N)nc(-c4ccncc4)nc3nc3c2c(C)nn3-c2ccccc2)cc1 | 48.1% | 83.7% | 85.4% | 47% | 3.79% (active) | 36% | 73.2% |  |  | 51.2%
Cc1[nH]c(=O)[nH]c(=O)c1CCSSCCc1c(C)[nH]c(=O)[nH]c1=O | 102% | 104% | 83.3% | 101% | 104% | 97.1% | 107% |  |  | 100%
CCCCCc1c(C)[nH]c(/C=C2\N=C(c3ccc[nH]3)C=C2OCc2ccccc2)c1C | -75% [100 µM] (active) | -77% [100 µM] (active) | -93.6% [100 µM] (active) | -81.3% [100 µM] (active) | -91.5% [100 µM] (active) | -74.4% [100 µM] (active) | -79.2% [100 µM] (active) |  |  | -57.8% [100 µM] (active)
CSc1nc2nc3c(nc2c(=O)n1C)C(=O)c1ccccc1C3=O | -64.9% (active) | -76.7% (active) | -86.1% (active) | -79.1% (active) | -95% (active) | -35.3% (active) | -75.3% (active) |  |  | -11.9% (active)
COc1cccc(CCN2C(=O)CCC3=C2CCC3=O)c1 | 145% | 99.4% | 85.7% | 107% | 99.8% | 98% | 114% |  |  | 105%
COc1cc2c(cc1OC)C(CC1(O)CCCCC1)N(S(=O)(=O)c1ccc(C)cc1)CC2 (configuration not stated) | 6.69% [100 µM] (active) | 42.3% [100 µM] | 25.8% [100 µM] | 40.9% [100 µM] | 18.5% [100 µM] | 22% [100 µM] | 0.608% [100 µM] (active) |  |  | 3.12% [100 µM] (active)
CCCCCCCCCCCCCCCCCC1=NC(C)(CO)CO1 (configuration not stated) | 91.3% | 94.2% | 76.3% | 87.1% | 91% | 85.5% | 104% |  |  | 93.8%
C=CCN(/C=C/CN(CC=C)CC=C)CC=C | 115% | 104% | 90.1% | 96.9% | 93.2% | 69.7% | 91.8% |  |  | 96.4%
FC(F)(F)c1ccc(-c2cnc(-c3nn[nH]n3)nc2NC2CCCCCC2)cc1 | 47.3% [50 µM] | 50.9% [50 µM] | 38.2% [50 µM] | 105% [50 µM] | 68.9% [50 µM] | 36.8% [50 µM] | 61.5% [50 µM] |  |  | 25.4% [50 µM]
CCCCCCCCCCCCCCCCNC(=O)Nc1ccc2ccccc2c1 | 118% | 89.7% | 104% | 110% | 108% | 107% | 104% |  |  | 105%
COC(=O)[C@H](CCCCNC(=O)OCc1ccccc1)NC(=O)[C@@H](NC(=O)Nc1cc(C(F)(F)F)cc(C(F)(F)F)c1)C(C)C | -77.3% [100 µM] (active) | -88.3% [100 µM] (active) | -88.6% [100 µM] (active) | -44% [100 µM] (active) | -99.4% [100 µM] (active) | -36.3% [100 µM] (active) | -5.02% [100 µM] (active) |  |  | -7.72% [100 µM] (active)
Oc1c(N=Nc2nn[nH]n2)ccc2ccccc12 | 107% | 84.3% | 59.1% | 132% | 86.8% | 98.2% | 102% |  |  | 99.2%
CC(=O)c1ccc(NS(=O)(=O)c2ccc([N+](=O)[O-])cc2)cc1 | 95.1% | 99.5% | 77.8% | 100% | 93.8% | 96.9% |  |  | 93.8% | 87.1%
CCCCCCCC[Si](OCC)(OCC)OCC | 102% | 106% | 81.1% | 90.8% | 98.2% | 54.9% | 105% |  |  | 95.7%
Cc1nn(-c2ccccc2)c2nc(N)c(C3=NCCO3)nc12 | 111% | 96.8% | 73.5% | 128% | 83% | 78.4% | 92.1% |  |  | 101%
CC[N+](CCCCCCCCCC[N+](CC)(c1ccccn1)c1ccccn1)(c1ccccn1)c1ccccn1 | -58.6% (active) | 5.03% (active) | 26.4% | -3% (active) | 20.9% | 24.2% | -2.28% (active) |  |  | -8.33% (active)
NS(=O)(=O)c1ccc(-n2nc(-c3ccc(Br)cc3)ccc2=O)cc1 | 66.6% [100 µM] | 70.9% [100 µM] | 89.2% [100 µM] | 22.2% [100 µM] | 70.8% [100 µM] | 75.1% [100 µM] | 40.6% [100 µM] |  |  | 92.6% [100 µM]
